# Most compounds without a hit are left out; they make up all but 21% or so of the library.
# Cycloheximide cs: counter-screen for Shiga toxin inhibitors: cycloheximide protein synthesis inhibition; max response, %; actives 12% (n = 300,000); cell reporter, cycloheximide protein synthesis inhibition counterscreen; in the data active means max response mostly above about 13%, no sharp cut-off; inactive means mostly below about 14%; further: read at 38.3 µM for the half of the compounds with a filed dose; 0% is about no effect
# Shiga inhibitor: inhibitors of Shiga toxin in Vero cells. Vero cells, Shiga toxin protein synthesis inhibition reporter. inhibition, % at 38.7 µM. actives 9.2% (n = 290,000). AID 2315; in the data active means inhibition mostly above about 28%, no sharp cut-off; inactive means mostly below about 43%; further: 0% is about no effect
# Pf growth 48h: inhibits P. falciparum growth in the first generation, 48 h. Potency, µM (doses to about 28.7 µM), without a hit: top-dose activity change, negative = inhibition, usual class: inhibitors. actives 5.9% (n = 310,000). P. falciparum luciferase growth in erythrocytes, 48 h; further: potency means the concentration at half of the fitted maximal effect; on the % scale 0 is the no-effect control and ±100 the full control effect
#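 Parasite viability was followed by luminescence of a genomically integrated firefly luciferase. Cultures held 0.1% parasitemia at 2% hematocrit (final), incubated under 5% CO2 at 37 C.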
# NS1 inh: blocks influenza NS1 protein function; Potency, µM (series often up to 46.1 µM), for the others: at the top dose activity, positive = more growth; actives 0.4% (n = 270,000); AID 2326; calls by dose curve; further: potency means the concentration at half of the fitted maximal effect; actives are rising curves; nearly all actives have a fitted effect of over 50% in size
#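 S. cerevisiae expressing influenza A NS1, grown in glucose, washed, then diluted 1:100 into pH 6.0 -URA galactose medium with 23 nl compound. Growth recovery read as OD600; NS1-free strain serves as control.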
# Pf growth 96h: P. falciparum growth inhibition at 96 hours; P. falciparum luciferase reporter growth, 96 h; AID 504834; actives 6.9% (n = 320,000); Potency, µM (highest dose often 28.7 µM), inactives show at the highest dose activity change, negative = inhibition, usual class: inhibitors; further: potency means the concentration at half of the fitted maximal effect; on the % scale 0 is the no-effect control and ±100 the full control effect
#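 Luminescence readout: decreased luciferase signal marks inhibited growth of reporter-expressing P. falciparum in infected red cells (2% hematocrit, 0.05% parasitemia final), exposed to compound two generations (96 h, 37 C, 5% CO2).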
# * hit, by the source's call; i = inactive; ? = inconclusive; nt = no result given; + = active, no number. Unless noted, the call rests on the fitted dose curve; in most records, active means well fitted inhibition curve with a large enough effect; inconclusive means small, poorly fitted or top-dose-only effect, or another doubt; inactive means no such curve, though single readings can be large or run the other way.
SMILES,Cycloheximide cs,Shiga inhibitor,Pf growth 48h,NS1 inh,Pf growth 96h
Cn1c(SCc2nc3ccccc3[nH]2)nnc1-c1cccnc1,14.0,31.2,7.7%,12.3%,1.85µM*
O=[N+]([O-])c1nn(-c2ccc(Cl)cc2)n(O)c1=NCc1cccnc1,22.5*,39.5,-6.9%,-24.4%,-12.5%
CC1(c2ccccc2)NC(=O)N(CC(=O)NC(=O)NC2CCCC2)C1=O (stereo unspecified),4.2,20.9,nt,10.3%,-43.6%
C[C@@H](C(=O)NCCc1ccccc1F)N1C(=O)N2CCc3c([nH]c4ccccc34)[C@@]2(C)C1=O,23.3*,29.6*,-30.2%,-27.4%,?
Cc1cccc(OCC(=O)N(Cc2ccc(F)cc2)C2CCS(=O)(=O)C2)c1C (stereo unspecified),-5.5,-1.8,7.4%,2.6%,-24.2%
COc1ccc(OC)c(/C=N/N(C)c2ccccc2)c1,36.2*,39.2,nt,-7.8%,nt
CC(C)(C)NC[C@@H](O)COc1ccccc1C1CCCC1,nt,nt,2.87µM*,nt,2.28µM*
COCCCNC(=O)c1cc2c(-c3cccc(OC)c3)nn(C)c2s1,-2.7,3.2,14.3%,-9.3%,?
COc1ccc(F)cc1S(=O)(=O)Nc1ccncc1,-1.8,nt,-7.4%,14.2%,-21.3%
Cc1cccc(C)c1OCc1cc(C(=O)NCc2cn(C)nc2C)no1,12.8*,8.3,-6.8%,0.2%,?
CCCCCc1cc(=O)oc2c(C(CCN3CCN(c4ccccc4)CC3)c3ccc4c(c3)OCO4)c(OC)cc(OC)c12 (stereo unspecified),-3.0,-3.5,7.38µM*,?,5.22µM*
CC(C)(C)C(=O)Nc1nnc(SCc2ccc(F)cc2)s1,21.6*,42.0,nt,-0.2%,-40.0%
CCOC(=O)c1cc(CC)sc1NC(=O)C(c1ccccc1)c1ccccc1,-2.4,-6.9,?,28.5%,8.28µM*
O=C(CCCCn1c(=O)c2ccccc2n(CC(=O)NC2CCCC2)c1=O)NC1CCCC1,1.7,-3.0,?,-1.6%,-4.5%
COc1cc(-c2cc(C(=O)N3CCN(c4ccccn4)CC3)c3ccccc3n2)cc(OC)c1OC,1.0,-10.3,?,-36.8%,47.2%
COc1cc(CNCCc2ccc(S(N)(=O)=O)cc2)ccc1OCC(=O)NC(C)(C)C,0.9,-2.9,-17.4%,-6.3%,13.1µM*
CC(C)Sc1n[nH]c(=O)n1-c1ccccc1,-3.2,-6.5,19.8%,5.0%,23.7%
CCOC(=O)N1CCN(C(=O)/C=C/c2ccc(OC)cc2)CC1,10.3,-2.0,41.6%,5.9%,41.6%
CCOCCCn1c(SCC(=O)Nc2cc(C(C)(C)C)nn2-c2ccccc2)nc2ccccc2c1=O,1.2,-6.1,13.1µM*,-11.3%,?
CCc1cccc(C)c1NC(=O)c1cc(-c2ccncc2)nc2ccccc12,nt,nt,10.4µM*,nt,9.28µM*
COC(=O)CCC(=O)c1oc2ccc(Br)cc2c1N,41.5*,+,i,-12.0%,3.9%
CCc1cc(C(=O)Nc2cc(Cl)ccc2N2CCN(C)CC2)sc1C,nt,nt,-16.3%,nt,-2.6%
NC(N)=NC(N)=NCCc1ccccc1,-0.2,-2.0,-8.8%,12.4%,?
S=c1nc(-c2ccccc2)oc2c1CCCC2,59.6*,94.6*,187.5%,8.7%,281.2%
COc1ccc(CCN2CCCC(CN(C)Cc3cc(OC)ccc3OC)C2)cc1 (stereo unspecified),-2.0,18.8,?,0.5%,14.7µM*
SMILES,Cycloheximide cs,Shiga inhibitor,Pf growth 48h,NS1 inh,Pf growth 96h
CC(C)N(CCNC(=O)c1oc(=O)c2ccccc2c1-c1ccccc1)Cc1ccco1,14.4,-5.3,4.2%,nt,?
Cc1cc(C)c(OCCCCN2CCNCC2)c(C)c1,-3.2,-7.2,?,0.9%,3.29µM*
Cc1ccc(NC(=O)N(Cc2ccco2)Cc2cc3cc(C)cc(C)c3nc2Cl)cc1,26.7*,48.2*,?,?,?
CCOC(=O)CNC(=O)N1CCCC(C(=O)c2ccc3c(c2)OCO3)C1 (stereo unspecified),1.6,-18.5,2.2%,1.0%,11.7µM*
Cn1cc(CCCC(=O)NCc2ccc(F)cc2)c2ccccc21,-3.9,3.2,?,-13.0%,2.08µM*
S=c1[nH]nc(-c2ccc(Cl)cc2Cl)n1-c1ccc2c(c1)OCCO2,20.6*,46.3*,42.5%,14.8%,14.1%
C/C(=C\C(=S)Nc1ccccc1)Nc1ccc2ccccc2c1,74.5*,143.1*,9.28µM*,-45.0%,?
COc1nc(NCc2cccnc2)nc(OC)n1,10.9,32.9,1.3%,13.4%,?
CCOC(=O)Nc1ccc2c(c1)N(C(=O)N1CCN(C)CC1)c1ccccc1S2,-2.3,14.3,?,-4.6%,?
O=C(Cc1ccccc1)NCC(=O)N/N=C/c1ccc(C(=O)O)cc1,5.2,-1.2,0.7%,0.2%,-12.1%
CCOC(=O)Cc1cnc(NC(=O)CSc2nc3ncnc(N)c3[nH]2)s1,0.2,-2.7,7.4%,nt,16.2%
O=C(CN1C(=O)COc2ccccc21)Nc1ccc(N2CCOCC2)cc1,3.7,-8.1,17.6%,-5.3%,?
Cc1cc(-c2ccc(Cl)cc2)c2cnn(C(C)C)c2n1,29.6*,19.2,-0.2%,-8.5%,1.1%
Cc1ccc(C(=O)NC2CCSC2=O)cc1 (stereo unspecified),2.3,-7.3,29.6%,8.9%,nt
O=C(O)CSc1nnc(-c2ccncc2)n1-c1ccc(Cl)cc1,-4.6,-7.5,-5.2%,-5.6%,nt
CC(C)C[C@H](NC(=O)N1CCn2c1nc1ccccc12)C(=O)N[C@@H](C(=O)O)c1ccccc1,-2.6,0.8,35.9%,11.1%,8.4%
C/C(CC(=O)Nc1cccnc1)=N\NC(=O)C(C)Oc1ccc(Cl)cc1Cl (stereo unspecified),9.8,10.6,25.7%,-1.0%,?
O=C(CN1C(=O)C2CC=CCC2C1=O)N1CCN(c2ccc([N+](=O)[O-])cc2)CC1 (stereo unspecified),2.7,17.8,-6.9%,1.8%,-19.4%
O=C(CNC(=O)c1ccc(S(=O)(=O)N2CCCC2)cc1)N/N=C/c1ccc(Cl)cc1Cl,-3.2,-9.9,0.2%,5.2%,-8.3%
O=C(O)c1cccc(NC2=Nc3cccc4cccc2c34)c1,6.7*,37.9*,i,-3.1%,i
CC(C)N=c1cc2n(-c3ccc(Cl)cc3)c3ccccc3nc-2cc1Nc1ccc(Cl)cc1,nt,nt,2.87µM*,nt,?
CN(C(=S)NC1CCCCC1)C1(c2ccccc2Cl)CCCCC1=O (stereo unspecified),-8.1,-11.4,11.7µM*,3.1%,?
COc1ccc(/C=N/NC(=O)CC2N=C(Cc3ccccc3)NNC2=O)cc1OC (stereo unspecified),-4.7,-11.7,-10.8%,6.4%,?
COc1ccc(/C(C)=N/NC(=S)NCc2ccco2)cc1,-1.0,15.1,10.5%,-43.4%,-0.1%
Cc1c(Cc2ccccc2)c(NCCCO)n2c(nc3ccccc32)c1C#N,4.2,3.7,?,-15.5%,-12.5%
NS(=O)(=O)c1ccc(CCNC(=O)c2cccnc2)cc1,-2.2,7.9,?,0.5%,nt
Cc1cccc(OCC(=O)NS(=O)(=O)c2ccc(Br)cc2)c1,-2.8,0.4,22.3%,-6.2%,?
Cc1c(C(=O)Nc2ccccc2)sc2nc(-c3ccccc3)cn12,38.7*,61.0*,?,-16.2%,?

# Bioassay records as filed in PubChem.
